The nature of experiment [1]: ATG_M_32_CIS: Attagene CIS-FACTORIAL HepG2 Assay for M32 Transcription Factor (Internal Marker) (AID 2282949).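 Also: background control marker of the multiplexed CIS panel rather than a real target.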 To be noted: HepG2 Attagene cis-factorial M32 reporter, mRNA; actives raise or lower the signal. A digest of the protocol: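 Following 24 h chemical exposure of HepG2 cells transiently expressing cis-promoter reporter constructs, reporter transcript levels were determined by RT-PCR with fluorescent labelling and capillary electrophoresis, then fitted bidirectionally against DMSO.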

Experiment [2] is described as follows: ATG_M_06_CIS: Attagene CIS-FACTORIAL HepG2 Assay for M06 Transcription Factor (Internal Marker) (AID 2282950). The note with it: HepG2 Attagene CIS-FACTORIAL M06 internal marker reporter; actives raise or lower the signal. A digest of the protocol: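 Internal background marker within multiplexed cis-reporter HepG2 system. Cells transiently transfected, dosed 24 h; reporter mRNA measured by RT-PCR, HpaI digestion and capillary electrophoresis. Bidirectional fit relative to DMSO.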

The target in experiment [3] is Hypoxia-inducible factor 1-alpha (Homo sapiens) (UniProt Q16665). Description: ATG_HIF1a_CIS: Attagene CIS-FACTORIAL HepG2 Assay for human Hypoxia Inducible Factor 1 (HIF1A) (AID 2282951). The note with it: HepG2 Attagene cis-factorial HIF1a reporter transcription; actives raise or lower the signal. The gist of the method:
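Measures endogenous transcription-factor activity through cis-regulated reporter mRNA in HepG2. Cells dosed 24 h; transcripts quantified by RT-PCR with 6-FAM-labelled products separated by capillary electrophoresis; DMSO serves as negative control.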

Experiment [4] deals with Hepatocyte nuclear factor 6 (Homo sapiens) (UniProt Q9UBC0). Description: ATG_HNF6_CIS: Attagene CIS-FACTORIAL HepG2 Assay for human Hepatocyte Nuclear Factor 6 (HNF6) (AID 2282952). The note with it: HepG2 Attagene cis-factorial HNF6 reporter transcription; actives raise or lower the signal. The gist of the method: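 HepG2, transient MRTU transfection (cis promoters); 24 h chemical exposure; total RNA → oligo(dT) RT → PCR → 6-FAM labelling → HpaI cut → CE; bidirectional fit vs DMSO.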

Experiment [5] is described as follows: ATG_MRE_CIS: Attagene CIS-FACTORIAL HepG2 Assay for human Metal Responsive Element (MRE) (AID 2282954). The note with it: HepG2 MRE cis-reporter transcription, Attagene multiplex; actives raise or lower the signal. The gist of the method:
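HepG2 cells transiently transfected with multiple cis-element reporter units measure endogenous MTF1-driven transcription. After 24 h compound exposure, reporter mRNA is quantified by RT-PCR with 6-FAM labelling, HpaI digestion and capillary electrophoresis; bidirectional fits versus DMSO.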

Experiment [6] is described as follows: ATG_PPRE_CIS: Attagene CIS-FACTORIAL HepG2 Assay for human Peroxisome Proliferator-activated Response Element (PPRE) (AID 2282958). The note with it: HepG2 PPRE cis-element reporter, Attagene transcription factor profiling; actives raise or lower the signal. A digest of the protocol:
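Cells are first transfected transiently with the multiplexed reporter library, then dosed for 24 h. Total RNA is reverse-transcribed, amplified, fluorescently end-labeled and HpaI-cut before capillary electrophoresis; activity is fitted bidirectionally against DMSO controls.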

A short description of experiment [7]: ATG_RORE_CIS: Attagene CIS-FACTORIAL HepG2 Assay for human RAR-related Orphan Receptor Element (RORE) (AID 2282959). To be noted: HepG2 Attagene cis-factorial RORE reporter, mRNA; actives raise or lower the signal. A digest of the protocol:
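Cells were HepG2 carrying transfected cis-regulated reporter constructs, dosed for 24 hours. Total RNA was reverse-transcribed and reporter cDNA amplified, fluorescently labeled and sized by capillary electrophoresis. Activity was fitted bidirectionally relative to DMSO.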

The nature of experiment [8]: ATG_Sox_CIS: Attagene CIS-FACTORIAL HepG2 Assay for human SRY-box transcription factor (SOX) (AID 2282960). The note with it: HepG2 Attagene cis-factorial SOX reporter, mRNA; actives raise or lower the signal. A digest of the protocol: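 Transient MRTU transfection of HepG2; 24 h compound incubation; TriZol RNA, oligo(dT) RT, PCR, 6-FAM primer extension, HpaI cut, CE. Bidirectional fit, DMSO = baseline.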

For experiment [9], the target named is Transcription factor Sp1 (Homo sapiens) (UniProt P08047). Description: ATG_Sp1_CIS: Attagene CIS-FACTORIAL HepG2 Assay for human Specificity Protein 1 (Sp1) (AID 2282961). The note with it: HepG2 Sp1 cis-reporter transcription, actives raise or lower the signal. A digest of the protocol:
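Endogenous Sp1 activity was gauged in human liver HepG2 cells bearing transfected reporter units under a cis-regulating promoter. After 24 h dosing, reporter mRNA was quantified by RT-PCR with capillary electrophoresis, and activity fitted bidirectionally versus DMSO.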

Experiment [10] is described as follows: ATG_SREBP_CIS: Attagene CIS-FACTORIAL HepG2 Assay for human Sterol Regulatory Element Binding (SREBP) (AID 2282962). The note with it: HepG2 Attagene cis-factorial SREBP reporter, mRNA; actives raise or lower the signal. A digest of the protocol: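 Twenty-four hours after chemical dosing of transfected HepG2 cultures, reporter RNA was converted to cDNA, amplified, end-labelled with 6-FAM and resolved by capillary electrophoresis. Responses were fitted relative to DMSO.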

For experiment [11], the target named is Signal transducer and activator of transcription 3 (Homo sapiens) (UniProt P40763). Description: ATG_STAT3_CIS: Attagene CIS-FACTORIAL HepG2 Assay for human Signal Transducer and Activator of Transcription 3 (STAT3) (AID 2282963). The note with it: HepG2, Attagene cis-factorial STAT3 reporter transcription; actives raise or lower the signal. A digest of the protocol: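 HepG2 cells transiently transfected with cis-element-driven multiple reporter transcription units; after 24 h chemical exposure, reporter mRNA measured by RT-PCR, 6-FAM primer-extension labelling, HpaI digestion and capillary electrophoresis. Bidirectional fitting versus DMSO baseline.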

A short description of experiment [12]: ATG_TA_CIS: Attagene CIS-FACTORIAL HepG2 Assay for human TA Basal Promoter (AID 2282964). To be noted: HepG2 Attagene CIS-factorial TA basal promoter reporter; actives raise or lower the signal. The gist of the method: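 HepG2 cells transiently transfected with multiple reporter units under cis promoter elements, reporting endogenous transcription factor activity; this endpoint tracks the TA basal promoter as background control. Reporter mRNA after 24 h dosing measured by RT-PCR/capillary electrophoresis; bidirectional fits versus DMSO.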

The nature of experiment [13]: ATG_TCF_b_cat_CIS: Attagene CIS-FACTORIAL HepG2 Assay for human T-Cell-Factor with beta-catenin (TCF/b-cat) (AID 2282965). The note with it: HepG2 TCF/beta-catenin cis-reporter transcription, actives raise or lower the signal. The gist of the method:
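Using capillary electrophoresis as the read-out, labelled reporter cDNA fragments from transiently transfected HepG2 were sized and quantified. Exposure lasted 24 hours; activity in either direction was referenced to DMSO.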

Experiment [14] is described as follows: ATG_TAL_CIS: Attagene CIS-FACTORIAL HepG2 Assay for human TAL Basal Promoter (AID 2282966).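 Also: background control endpoint measuring basal TAL promoter reporter mRNA not a specific factor.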 The note with it: HepG2 Attagene cis-factorial TAL promoter reporter; actives raise or lower the signal. The gist of the method:
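Fluorescence of labelled reporter cDNA fragments, resolved by capillary electrophoresis, gave the readout. Human HepG2 liver cells carried transiently transfected cis-element reporter units and were treated for 24 hours; activity was fitted bidirectionally against DMSO.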

Experiment [15] can be described thus: ATG_TGFb_CIS: Attagene CIS-FACTORIAL HepG2 Assay for human Transforming Growth Factor (TGF) (AID 2282967). The note with it: HepG2 Attagene CIS TGFb reporter, mRNA transcription; actives raise or lower the signal. A digest of the protocol:
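HepG2 cells transiently transfected with cis-promoter-driven multiple reporter units measure endogenous TF activity; reporter mRNA quantified at 24 h by RT-PCR, FAM labeling, HpaI digestion and capillary electrophoresis. Bidirectional fit vs DMSO.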

Experiment [16] has as its target Heat shock factor protein 1 (Homo sapiens) (UniProt Q00613). Description: ATG_HSE_CIS: Attagene CIS-FACTORIAL HepG2 Assay for human Heat Shock Transcription Factor 1 (HSE) (AID 2282953). The note with it: HepG2 HSE cis-reporter, Attagene RNA transcription; actives raise or lower the signal. The gist of the method:
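HepG2 cells transfected with cis-promoter reporter units sensing endogenous transcription factor activity; reporter mRNA quantified 24 h post-dose by RT-PCR and capillary electrophoresis of 6-FAM-labelled products. Bidirectional fitting against DMSO.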

The nature of experiment [17]: ATG_PBREM_CIS: Attagene CIS-FACTORIAL HepG2 Assay for human Phenobarbital-responsive Enhancer Module (PBREM) (AID 2282955). To be noted: HepG2 PBREM cis-reporter, Attagene multiplexed transcription; actives raise or lower the signal. A digest of the protocol:
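Fluorescence of labelled reporter cDNA fragments, resolved by capillary electrophoresis, gives mRNA induction in transfected HepG2 cells treated for 24 h; DMSO serves as negative control and baseline.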

A short description of experiment [18]: ATG_PXRE_CIS: Attagene CIS-FACTORIAL HepG2 Assay for human Pregnane X Receptor Element (PXRE) (AID 2282957). The note with it: HepG2 Attagene CIS-FACTORIAL PXRE reporter, mRNA; actives raise or lower the signal. A digest of the protocol: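 Transfect HepG2 with MRTUs (cis promoter elements); dose chemical, incubate 24 h; isolate RNA, RT with oligo(dT), PCR, 6-FAM label, HpaI cut, CE. Gain/loss fit vs DMSO.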

The nature of experiment [19]: ATG_VDRE_CIS: Attagene CIS-FACTORIAL HepG2 Assay for human Vitamin D Receptor Element (VDRE) (AID 2282968). The note with it: HepG2 VDRE cis-reporter transcription, actives raise or lower the signal. A digest of the protocol: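 HepG2 cells transiently transfected with cis-element reporter units, dosed 24 h; reporter mRNA measured by RT-PCR, 6-FAM labeling, HpaI digestion and capillary electrophoresis. Activity fitted bidirectionally against DMSO baseline.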

Experiment [20] has as its target Paired box protein Pax-6 (Homo sapiens) (UniProt P26367). Description: ATG_Pax6_CIS: Attagene CIS-FACTORIAL HepG2 Assay for human Paired Box 6 (PAX6) (AID 2282956). The note with it: HepG2 CIS-FACTORIAL PAX6 reporter transcription, RNA readout; actives raise or lower the signal. The gist of the method:
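After twenty-four hours of chemical exposure, transfected HepG2 cells are harvested for RNA. Cis-promoter reporter transcripts are amplified, fluorescently labelled and sized by capillary electrophoresis, with gain and loss of signal scored against DMSO.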

More than one record can exist for a structure, and the calls need not agree. The source made the active and inactive calls. The calls were made as follows: active = hit-call score of the fitted dose curve at least 0.9, where 1 is the maximum; inactive = score below 0.9.

Sequence of Hypoxia-inducible factor 1-alpha (Homo sapiens) (Q16665 whole entry, looked up): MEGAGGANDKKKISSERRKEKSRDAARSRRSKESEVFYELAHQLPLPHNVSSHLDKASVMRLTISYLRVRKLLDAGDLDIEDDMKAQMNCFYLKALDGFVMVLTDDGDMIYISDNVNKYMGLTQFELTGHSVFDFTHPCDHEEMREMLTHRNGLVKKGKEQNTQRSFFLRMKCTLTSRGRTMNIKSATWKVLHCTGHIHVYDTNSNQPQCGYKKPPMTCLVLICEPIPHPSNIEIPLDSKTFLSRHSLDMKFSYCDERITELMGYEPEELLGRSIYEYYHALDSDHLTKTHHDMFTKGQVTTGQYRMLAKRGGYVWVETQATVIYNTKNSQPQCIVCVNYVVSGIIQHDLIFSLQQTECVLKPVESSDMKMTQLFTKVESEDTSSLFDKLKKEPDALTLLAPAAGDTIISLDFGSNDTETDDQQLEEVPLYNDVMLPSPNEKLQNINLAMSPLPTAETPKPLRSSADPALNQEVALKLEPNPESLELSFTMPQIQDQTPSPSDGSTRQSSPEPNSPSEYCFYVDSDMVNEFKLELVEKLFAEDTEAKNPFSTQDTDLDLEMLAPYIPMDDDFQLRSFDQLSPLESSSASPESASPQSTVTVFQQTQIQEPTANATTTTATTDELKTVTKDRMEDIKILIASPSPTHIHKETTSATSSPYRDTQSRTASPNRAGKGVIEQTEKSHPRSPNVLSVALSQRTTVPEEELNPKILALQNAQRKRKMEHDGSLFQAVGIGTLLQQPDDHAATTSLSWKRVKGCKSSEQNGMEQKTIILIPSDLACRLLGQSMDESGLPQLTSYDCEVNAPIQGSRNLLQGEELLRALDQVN
Sequence of Hepatocyte nuclear factor 6 (Homo sapiens) (Q9UBC0 whole entry, looked up): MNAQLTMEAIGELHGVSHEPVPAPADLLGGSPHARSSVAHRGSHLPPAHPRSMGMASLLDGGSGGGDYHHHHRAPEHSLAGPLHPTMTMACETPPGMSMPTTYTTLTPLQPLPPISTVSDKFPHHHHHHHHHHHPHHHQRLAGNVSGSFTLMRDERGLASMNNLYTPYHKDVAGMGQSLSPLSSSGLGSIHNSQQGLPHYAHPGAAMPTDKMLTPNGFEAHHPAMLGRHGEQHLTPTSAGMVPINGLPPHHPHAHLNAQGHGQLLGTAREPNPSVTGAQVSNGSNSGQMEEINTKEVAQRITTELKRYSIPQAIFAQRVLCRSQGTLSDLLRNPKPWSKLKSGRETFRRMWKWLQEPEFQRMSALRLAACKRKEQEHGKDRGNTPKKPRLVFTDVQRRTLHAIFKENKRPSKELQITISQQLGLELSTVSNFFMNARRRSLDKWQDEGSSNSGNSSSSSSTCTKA
Sequence of Signal transducer and activator of transcription 3 (Homo sapiens) (P40763 whole entry, looked up): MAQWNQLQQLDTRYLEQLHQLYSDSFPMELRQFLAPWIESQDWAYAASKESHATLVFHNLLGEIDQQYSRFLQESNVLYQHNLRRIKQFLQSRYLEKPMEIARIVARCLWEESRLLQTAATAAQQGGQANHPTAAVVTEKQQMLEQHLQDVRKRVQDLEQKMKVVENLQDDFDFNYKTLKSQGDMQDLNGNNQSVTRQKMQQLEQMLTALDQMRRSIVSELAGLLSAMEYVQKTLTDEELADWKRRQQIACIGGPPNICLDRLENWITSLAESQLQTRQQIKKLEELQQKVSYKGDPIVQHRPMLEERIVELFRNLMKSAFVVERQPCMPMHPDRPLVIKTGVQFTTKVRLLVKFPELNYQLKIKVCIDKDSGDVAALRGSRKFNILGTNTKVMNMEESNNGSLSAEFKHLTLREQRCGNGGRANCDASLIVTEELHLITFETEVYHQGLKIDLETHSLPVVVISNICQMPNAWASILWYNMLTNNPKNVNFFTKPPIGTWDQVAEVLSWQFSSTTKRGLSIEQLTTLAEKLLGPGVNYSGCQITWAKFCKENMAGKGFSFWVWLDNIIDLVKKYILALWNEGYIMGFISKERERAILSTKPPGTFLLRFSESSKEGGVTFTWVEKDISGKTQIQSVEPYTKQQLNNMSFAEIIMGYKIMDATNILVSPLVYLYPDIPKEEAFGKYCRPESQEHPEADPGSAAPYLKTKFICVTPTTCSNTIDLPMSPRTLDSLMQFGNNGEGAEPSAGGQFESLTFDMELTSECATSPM
Sequence of Transcription factor Sp1 (Homo sapiens) (P08047 whole entry, looked up): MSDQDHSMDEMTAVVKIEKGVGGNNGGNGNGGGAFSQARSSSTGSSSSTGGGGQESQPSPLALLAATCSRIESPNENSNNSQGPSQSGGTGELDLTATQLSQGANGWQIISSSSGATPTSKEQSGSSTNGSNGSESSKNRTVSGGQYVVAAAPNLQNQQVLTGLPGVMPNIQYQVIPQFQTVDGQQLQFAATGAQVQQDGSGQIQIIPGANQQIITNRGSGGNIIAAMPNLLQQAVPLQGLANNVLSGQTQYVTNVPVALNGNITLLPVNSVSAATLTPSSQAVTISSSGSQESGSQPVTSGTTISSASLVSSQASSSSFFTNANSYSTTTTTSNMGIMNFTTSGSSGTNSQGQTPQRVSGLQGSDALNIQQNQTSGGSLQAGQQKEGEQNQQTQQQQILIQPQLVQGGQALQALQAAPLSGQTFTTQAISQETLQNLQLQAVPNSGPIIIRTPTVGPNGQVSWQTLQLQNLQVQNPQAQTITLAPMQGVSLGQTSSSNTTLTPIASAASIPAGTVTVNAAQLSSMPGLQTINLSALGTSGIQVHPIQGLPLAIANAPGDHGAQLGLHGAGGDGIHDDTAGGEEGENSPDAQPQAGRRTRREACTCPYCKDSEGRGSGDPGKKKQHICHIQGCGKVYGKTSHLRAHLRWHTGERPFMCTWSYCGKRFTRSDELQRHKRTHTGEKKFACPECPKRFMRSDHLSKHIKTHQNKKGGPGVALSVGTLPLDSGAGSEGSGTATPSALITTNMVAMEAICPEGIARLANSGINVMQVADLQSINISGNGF
Sequence of Heat shock factor protein 1 (Homo sapiens) (Q00613 whole entry, looked up): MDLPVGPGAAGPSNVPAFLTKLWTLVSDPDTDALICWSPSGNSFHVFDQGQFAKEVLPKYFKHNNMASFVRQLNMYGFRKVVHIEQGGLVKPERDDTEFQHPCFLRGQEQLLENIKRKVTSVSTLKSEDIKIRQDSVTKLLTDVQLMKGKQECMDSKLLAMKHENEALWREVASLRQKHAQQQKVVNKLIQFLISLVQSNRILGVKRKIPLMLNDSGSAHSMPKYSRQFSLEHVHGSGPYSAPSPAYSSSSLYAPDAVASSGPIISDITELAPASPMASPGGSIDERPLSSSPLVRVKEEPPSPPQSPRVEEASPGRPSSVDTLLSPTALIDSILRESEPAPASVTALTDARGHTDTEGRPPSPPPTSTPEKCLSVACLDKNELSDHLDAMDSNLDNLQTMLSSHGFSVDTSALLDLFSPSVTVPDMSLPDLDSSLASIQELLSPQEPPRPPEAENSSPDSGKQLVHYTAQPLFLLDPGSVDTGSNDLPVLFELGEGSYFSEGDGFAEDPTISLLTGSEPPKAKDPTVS
Sequence of Paired box protein Pax-6 (Homo sapiens) (P26367 whole entry, looked up): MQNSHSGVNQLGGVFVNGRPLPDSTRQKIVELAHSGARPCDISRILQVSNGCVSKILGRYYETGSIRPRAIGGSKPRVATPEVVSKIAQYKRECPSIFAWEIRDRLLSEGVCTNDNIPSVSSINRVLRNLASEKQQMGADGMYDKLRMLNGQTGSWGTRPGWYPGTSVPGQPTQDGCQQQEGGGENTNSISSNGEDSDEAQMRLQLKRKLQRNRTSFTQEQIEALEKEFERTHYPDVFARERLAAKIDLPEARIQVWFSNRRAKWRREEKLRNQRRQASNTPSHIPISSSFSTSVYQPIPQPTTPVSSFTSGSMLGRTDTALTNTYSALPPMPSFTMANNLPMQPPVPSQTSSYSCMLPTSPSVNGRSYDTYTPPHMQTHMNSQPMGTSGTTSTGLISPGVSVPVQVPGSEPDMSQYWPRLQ

Take `O=C1NS(=O)(=O)c2ccccc21`: the result in experiment [1], in experiment [2], in experiment [3], in experiment [4], in [5] and in experiment [6] was inactive. The outcome in experiment [7], in experiment [8], in experiment [9], in [10], in [11] and in [12] was inactive. Also, the result in experiment [13], in experiment [14] and in experiment [15] was inactive.
Usually AC50 stands for the midpoint of the concentration-response curve, whichever way the signal moves. `C=CC(=O)OCC(CO)(COCC(COC(=O)C=C)(COC(=O)C=C)COC(=O)C=C)COC(=O)C=C`: the compound was called inactive in [1], in experiment [2], in experiment [4], in [16], in experiment [17] and in [18]. Moreover, the result in experiment [6], in experiment [11], in experiment [12], in [14] and in [15] was inactive. Also, the AC50 was 2920 nM (active) in [3]; 2900 nM (active) in experiment [5]; 2710 nM (active) in experiment [7]; 5940 nM (active) in experiment [8]; 3370 nM (active) in experiment [9]; 426 nM (active) in [13]. Also, the AC50 in experiment [19] was 722 nM (active).
For `O=C(c1ccccc1)c1ccccc1`, the outcome in experiment [1], in experiment [2], in experiment [3], in experiment [16], in [5] and in [7] was inactive. For the same compound, the call in experiment [8], in [9], in [11], in [12], in [13] and in experiment [14] was inactive. The outcome in [15] and in experiment [19] was inactive.
As for `O=S(=O)(O)c1ccccc1`, the compound was called inactive in experiment [1], in experiment [2], in [3], in experiment [4], in experiment [16] and in [5]. The outcome in [20], in experiment [18], in [6], in experiment [7], in [8] and in experiment [9] was inactive. The compound was classed as inactive in experiment [11], in experiment [12], in [13], in experiment [14], in experiment [15] and in [19]. For the same compound, the AC50 was 55500 nM (active) in [18] and 57900 nM (active) in experiment [6].
